In PubChem BioAssay AID1159580 (chemical genetic matrix, 2015):
Where “and” joins values, the source holds several entries; their conditions need not be identical. Equal entries are not always repeated. The whole screen tested about 5,500 compounds, of which about 2,000 (36%) were called active. Not shown: some 18% with an inconclusive outcome. No stated cut-off is given here; in the data, active means normalized growth mostly below about 0.91 (no sharp cut-off); inconclusive means no clear call, values can overlap the other calls; inactive means mostly above about 0.92. The list shows a part of the results.

Experiment: chemical genetic growth profiling, strain panel (AID 1159580);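 further: tested at 20 µM; growth read once vehicle control cultures reached saturation at 30 °C; 1 = growth at the plate median or of vehicle wells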
Details: growth OD

Measured: normalized growth

CN(C)CCC(c1ccccc1)c1ccccn1 (centres undefined)
inactive: S. cerevisiae deletion strains, locus YJR066W, strain TOR1, stronger effect = lower value 0.93 | S. cerevisiae deletion strains, locus YJR075W, strain HOC1, stronger effect = lower value 1.01 and 0.951 | S. cerevisiae deletion strains, locus YKL009W, strain mrt4, stronger effect = lower value 1.03 | S. cerevisiae deletion strains, locus YKL068W, stronger effect = lower value 1 | S. cerevisiae deletion strains, locus YKL085W, strain MDH1 (second series), stronger effect = lower value 1.01 | S. cerevisiae deletion strains, locus YKL085W, strain MDH1, stronger effect = lower value 1.01 | S. cerevisiae deletion strains, locus YKL160W, strain elf1, stronger effect = lower value 1.01 | S. cerevisiae deletion strains, locus YKL190W, strain CNB1, stronger effect = lower value 1.01 | S. cerevisiae deletion strains, locus YKR001C, strain vps1, stronger effect = lower value 1 | S. cerevisiae deletion strains, locus YKR026C, strain gcn3, stronger effect = lower value 1.03 | S. cerevisiae deletion strains, locus YKR091W, strain srl3, stronger effect = lower value 1 | S. cerevisiae deletion strains, locus YLL001W, strain dnm1, stronger effect = lower value 1.02 | S. cerevisiae deletion strains, locus YLL026W, stronger effect = lower value 1.02 | S. cerevisiae deletion strains, locus YLL041C, strain sdh2, stronger effect = lower value 1.02 | S. cerevisiae deletion strains, locus YLR027C, strain aat2, stronger effect = lower value 1.01 | S. cerevisiae deletion strains, locus YLR039C, strain RIC1, stronger effect = lower value 1.05 | S. cerevisiae deletion strains, locus YLR058C, strain SHM2, stronger effect = lower value 1 | S. cerevisiae deletion strains, locus YLR102C, strain apc9, stronger effect = lower value 1 | S. cerevisiae deletion strains, locus YLR113W, strain HOG1, stronger effect = lower value 0.981 | S. cerevisiae deletion strains, locus YLR221C, strain rsa3, stronger effect = lower value 1.01 | S. cerevisiae deletion strains, locus YLR258W, strain gsy2, stronger effect = lower value 1.01 | S. cerevisiae deletion strains, locus YLR262C, strain YPT6 (second series), stronger effect = lower value 1.03 | S. cerevisiae deletion strains, locus YLR262C, strain YPT6, stronger effect = lower value 1.01 | S. cerevisiae deletion strains, locus YLR268W, strain sec22, stronger effect = lower value 1.04 | S. cerevisiae deletion strains, locus YLR320W, strain mms22, stronger effect = lower value 1.01 | S. cerevisiae deletion strains, locus YLR330W, strain CHS5, stronger effect = lower value 1.01 | S. cerevisiae deletion strains, locus YLR342W, strain FKS1 (second series), stronger effect = lower value 1.03 | S. cerevisiae deletion strains, locus YLR342W, strain FKS1, stronger effect = lower value 1.01 | S. cerevisiae deletion strains, locus YLR357W, strain rsc2, stronger effect = lower value 1.02 | S. cerevisiae deletion strains, locus YLR370C, strain arc18, stronger effect = lower value 1.02 | S. cerevisiae deletion strains, locus YLR371W, strain rom2, stronger effect = lower value 1.01 | S. cerevisiae deletion strains, locus YLR384C, strain iki3, stronger effect = lower value 1.01 | S. cerevisiae deletion strains, locus YLR418C, strain cdc73, stronger effect = lower value 0.995 | S. cerevisiae deletion strains, locus YML016C, strain PPZ1, stronger effect = lower value 1 | S. cerevisiae deletion strains, locus YML032C, strain rad52, stronger effect = lower value 1.01 | S. cerevisiae deletion strains, locus YML120C, strain ndi1, stronger effect = lower value 1.01 | S. cerevisiae deletion strains, locus YML124C, strain tub3, stronger effect = lower value 1 | S. cerevisiae deletion strains, locus YMR058W, strain fet3, stronger effect = lower value 1.02 | S. cerevisiae deletion strains, locus YMR078C, strain ctf18, stronger effect = lower value 1.01 | S. cerevisiae deletion strains, locus YMR125W, strain sto1, stronger effect = lower value 1.01 | S. cerevisiae deletion strains, locus YMR129W, stronger effect = lower value 1.01 | S. cerevisiae deletion strains, locus YMR205C, strain PFK2, stronger effect = lower value 1.01 | S. cerevisiae deletion strains, locus YMR223W, strain ubp8, stronger effect = lower value 0.983 | S. cerevisiae deletion strains, locus YMR231W, strain pep5, stronger effect = lower value 1.02 | S. cerevisiae deletion strains, locus YMR263W, strain SAP30, stronger effect = lower value 1 and 0.998 | S. cerevisiae deletion strains, locus YMR307W, strain GAS1, stronger effect = lower value 1.03 and 0.977 | S. cerevisiae deletion strains, locus YNL067W, strain RPL9B, stronger effect = lower value 0.996 | S. cerevisiae deletion strains, locus YNL071W, strain lat1, stronger effect = lower value 1.01 | S. cerevisiae deletion strains, locus YNL128W, strain TEP1, stronger effect = lower value 1.02 | S. cerevisiae deletion strains, locus YNL175C, strain NOP13, stronger effect = lower value 1.01 | S. cerevisiae deletion strains, locus YNL183C, strain NPR1, stronger effect = lower value 0.939 | S. cerevisiae deletion strains, locus YNL197C, strain WHI3, stronger effect = lower value 1.01 | S. cerevisiae deletion strains, locus YNL209W, strain ssb2, stronger effect = lower value 1.02 | S. cerevisiae deletion strains, locus YNL224C, strain SQS1, stronger effect = lower value 1 | S. cerevisiae deletion strains, locus YNL233W, strain BNI4, stronger effect = lower value 1 | S. cerevisiae deletion strains, locus YNL248C, strain rpa49, stronger effect = lower value 1 | S. cerevisiae deletion strains, locus YNL250W, strain rad50, stronger effect = lower value 0.997 | S. cerevisiae deletion strains, locus YNL271C, strain bni1, stronger effect = lower value 0.993 | S. cerevisiae deletion strains, locus YNL298W, strain CLA4, stronger effect = lower value 1.01 | S. cerevisiae deletion strains, locus YNL307C, strain MCK1, stronger effect = lower value 1.01 | S. cerevisiae deletion strains, locus YNL322C, strain KRE1 (second series), stronger effect = lower value 1.01 | S. cerevisiae deletion strains, locus YNR049C, strain mso1, stronger effect = lower value 1.02 | S. cerevisiae deletion strains, locus YNR052C, strain pop2, stronger effect = lower value 1.01 | S. cerevisiae deletion strains, locus YOL006C, strain TOP1, stronger effect = lower value 0.993 | S. cerevisiae deletion strains, locus YOL012C, strain htz1 2.13 | S. cerevisiae deletion strains, locus YOL147C, strain pex11, stronger effect = lower value 1 | S. cerevisiae deletion strains, locus YOR001W, strain rrp6, stronger effect = lower value 0.988 | S. cerevisiae deletion strains, locus YOR061W, strain CKA2, stronger effect = lower value 1 | S. cerevisiae deletion strains, locus YOR069W, strain VPS5, stronger effect = lower value 1.01 | S. cerevisiae deletion strains, locus YOR070C, strain gyp1, stronger effect = lower value 1.01 | S. cerevisiae deletion strains, locus YOR080W, strain dia2, stronger effect = lower value 1.01 | S. cerevisiae deletion strains, locus YOR083W, strain WHI5 (second series), stronger effect = lower value 1.03 | S. cerevisiae deletion strains, locus YOR083W, strain WHI5, stronger effect = lower value 1.01 | S. cerevisiae deletion strains, locus YOR106W, strain vam3, stronger effect = lower value 1 | S. cerevisiae deletion strains, locus YOR136W, strain idh2, stronger effect = lower value 0.99 | S. cerevisiae deletion strains, locus YOR144C, strain elg1, stronger effect = lower value 0.995 | S. cerevisiae deletion strains, locus YOR184W, strain ser1, stronger effect = lower value 1.01 | S. cerevisiae deletion strains, locus YOR231W, strain MKK1, stronger effect = lower value 0.981 | S. cerevisiae deletion strains, locus YOR265W, strain rbl2, stronger effect = lower value 1 | S. cerevisiae deletion strains, locus YOR270C, strain vph1, stronger effect = lower value 0.997 | S. cerevisiae deletion strains, locus YOR290C, strain snf2, stronger effect = lower value 1.04 | S. cerevisiae deletion strains, locus YOR316C, strain cot1, stronger effect = lower value 1 | S. cerevisiae deletion strains, locus YPL051W, strain arl3, stronger effect = lower value 1.01 | S. cerevisiae deletion strains, locus YPL055C, strain LGE1, stronger effect = lower value 0.985 | S. cerevisiae deletion strains, locus YPL078C, strain atp4, stronger effect = lower value 1.01 | S. cerevisiae deletion strains, locus YPL106C, strain sse1, stronger effect = lower value 1 | S. cerevisiae deletion strains, locus YPL240C, strain hsp82, stronger effect = lower value 0.989 | S. cerevisiae deletion strains, locus YPL256C, strain CLN2, stronger effect = lower value 0.928 | S. cerevisiae deletion strains, locus YPR119W, strain clb2, stronger effect = lower value 1 | S. cerevisiae deletion strains, locus YPR141C, strain kar3, stronger effect = lower value 0.994 | S. cerevisiae deletion strains, locus YPR163C, strain tif3, stronger effect = lower value 1.01 | S. cerevisiae deletion strains, locus YPR167C, strain met16, stronger effect = lower value 0.999 | S. cerevisiae deletion strains, strain wtn01, stronger effect = lower value 1 | S. cerevisiae strains, strain wild type, stronger effect = lower value 1.01
